Compound activity from PubChem BioAssay.
An excerpt weighted towards active compounds, which were near 2.4% of everything screened.
POLK inh – DNA polymerase kappa (human) inhibition | Q9UBT6 | purified Pol kappa, fluorescent DNA synthesis assay, 10 min | Potency, µM (doses to about 107 µM), without a hit: at the top dose activity, negative = inhibition, actives largely listed as inhibitors | actives 0.53% (n = 400,000) | AID 588579; further: on the % scale 0 is the no-effect control and ±100 the full control effect
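Pol kappa 10 nM + cpd, 15 min RT; start w/ substrate 50 nM final; fluorescence kinetic read, 0 and 10 min. Neg ctrl: buffer, no enzyme.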
Pol eta inh – DNA polymerase eta (human) inhibition | Q9Y253 | recombinant Pol eta, fluorescent DNA replication assay | Potency, µM (highest dose often 114 µM), for inactives: at the highest dose activity change, negative = inhibition, hits mostly inhibitors | actives 1.2% (n = 390,000); further: on the % scale 0 is the no-effect control and ±100 the full control effect
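Pol eta at 10 nM preincubated with compounds 15 min at room temperature; reaction started with fluorescent substrate (50 nM final) and read kinetically at 0 and 10 min.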
Pol beta inh – DNA polymerase beta (human) inhibition. P06746. Pol beta primer extension/strand displacement, fluorescence kinetic. Potency, µM (doses to about 114 µM), without a hit: at the highest dose activity change, negative = inhibition, usual class: inhibitors. actives 1.3% (n = 340,000). AID 485314; further: on the % scale 0 is the no-effect control and ±100 the full control effect
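Preincubation: enzyme (10 nM) with compound, 15 min, RT. Reaction: substrate added to 50 nM final. Reads: 0 and 10 min. Analysis: normalized, Hill fit.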
Pol iota inh – blocks human DNA polymerase iota activity; Q9UNA4; Pol iota fluorescent replication assay, 10 min; Potency, µM (top dose mostly 115 µM), inactives show at the highest dose activity, negative = inhibition, hits mostly inhibitors; actives 1% (n = 390,000); AID 588590
Target sequence (Q9UNA4 whole entry, looked up): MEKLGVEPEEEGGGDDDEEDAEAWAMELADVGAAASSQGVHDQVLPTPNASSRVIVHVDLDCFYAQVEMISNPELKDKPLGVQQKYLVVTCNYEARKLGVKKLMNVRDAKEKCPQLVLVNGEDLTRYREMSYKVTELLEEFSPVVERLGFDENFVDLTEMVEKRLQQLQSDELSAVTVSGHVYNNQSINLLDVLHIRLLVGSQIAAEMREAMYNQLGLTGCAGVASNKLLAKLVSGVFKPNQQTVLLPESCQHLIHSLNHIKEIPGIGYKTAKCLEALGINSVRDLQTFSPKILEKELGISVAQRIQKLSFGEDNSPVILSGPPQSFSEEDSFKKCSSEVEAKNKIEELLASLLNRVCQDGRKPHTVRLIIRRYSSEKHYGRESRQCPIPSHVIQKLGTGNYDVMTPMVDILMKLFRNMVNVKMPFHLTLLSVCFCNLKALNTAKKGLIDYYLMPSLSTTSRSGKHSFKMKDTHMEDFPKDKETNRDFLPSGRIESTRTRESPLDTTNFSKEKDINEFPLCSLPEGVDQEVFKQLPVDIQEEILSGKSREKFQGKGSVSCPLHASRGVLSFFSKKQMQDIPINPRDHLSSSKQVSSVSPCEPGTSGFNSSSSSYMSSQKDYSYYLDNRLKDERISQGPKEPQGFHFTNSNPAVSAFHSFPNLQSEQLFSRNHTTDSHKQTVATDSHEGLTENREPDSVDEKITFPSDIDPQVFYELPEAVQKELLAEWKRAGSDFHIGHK
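Pol iota at 10 nM preincubated 15 min with compounds at room temperature; reaction started with fluorescent substrate, 50 nM final. Fluorescence read kinetically at 0 and 10 min; buffer-only wells as negative control.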
WRN helicase inh – WRN helicase (human) inhibition | actives 0.46% (n = 360,000) | WRN helicase unwinding, fluorescent forked duplex, kinetic | Potency, µM (top dose mostly 114 µM), for the others: at the top dose activity change, negative = inhibition, most hits filed as inhibitors | Q14191; further: on the % scale 0 is the no-effect control and ±100 the full control effect; nearly all actives have a fitted effect of over 55% in size
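Kinetic red-fluorescence monitoring (525/598 nm) tracks WRN helicase activity after 100 nM fluorophore-quencher forked duplex and 2 mM ATP are added to 20 nM enzyme pretreated 15 min at room temperature with compound.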
FEN1 inh – human FEN1 inhibition. Recombinant FEN1 flap cleavage, fluorescence, 15 min. P39748. AID 588795. actives 0.35% (n = 390,000). Potency, µM (titrated, usually from 114 µM), without a hit: at the highest dose activity change, negative = inhibition, usual class: inhibitors; further: on the % scale 0 is the no-effect control and ±100 the full control effect; nearly all actives have a fitted effect of over 65% in size
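Nuclease activity of 10 nM FEN1 was measured after 15 min of room-temperature exposure to titrated compounds, by adding 50 nM flap substrate and reading plates at 0 and 15 min.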
Active calls of the source: *; ! = not confirmed by another sample; [ ] = dose if it differs, or a comment. The call rests on the fitted dose curve; in most records, active means well fitted curve in the direction sought with a large enough effect; inconclusive means small, poorly fitted or top-dose-only effect, or another doubt; inactive means no such curve, though single readings can be large; an effect the other way counts as inactive or inconclusive. Potency means the concentration at half of the fitted maximal effect.

Cc1[nH][nH]c(=O)c1C(c1c(C)[nH][nH]c1=O)c1cn(Cc2ccc(Cl)c(Cl)c2)c2ccccc12 was read as POLK inh -2%, Pol eta inh inconclusive, Pol beta inh 1%, Pol iota inh 2.5µM*, WRN helicase inh -33%[57.1 µM] and FEN1 inh -18%.
CN(C)CCCNc1nc(-c2ccccc2)nc2ccccc12 was read as POLK inh -1%, Pol eta inh -23%, Pol beta inh 3%, Pol iota inh 18%, WRN helicase inh -3% and FEN1 inh -13%.
`CCOC(=O)c1c(C)oc2ncnc(Nc3cc(Cl)ccc3OC)c12` gave POLK inh 1%, Pol eta inh -26%, Pol beta inh 18%, Pol iota inh 8% and FEN1 inh 6%.
For O=c1cc(-c2ccc(O)c(O)c2)oc2cc(OC3OC(CO)C(O)C(O)C3O)cc(O)c12 (stereo not given) the results were POLK inh 0.89µM*.
`O=C(O)c1cc2c(o1)CCC/C2=N\O` gave POLK inh -28%, Pol eta inh -10%, Pol beta inh 89µM*, Pol iota inh 1%[58.9 µM], WRN helicase inh 0% and FEN1 inh 0%.
`CCN(C(=O)COC(=O)/C=C/c1ccc(C)o1)c1c(N)n(Cc2ccccc2)c(=O)[nH]c1=O` gave POLK inh -14%, Pol eta inh 0%, Pol iota inh 7%, WRN helicase inh 11% and FEN1 inh -1%.
Screening COc1cc2c(cc1OC)C(c1cc(-c3cc(Cl)ccc3Cl)oc1C)=NCC2 returned POLK inh -9%, Pol iota inh -14% and FEN1 inh 1%.
Screening Cc1ccc2nc(CN3CCN(C(=O)Nc4cccc(C)c4C)CC3)oc2c1 returned POLK inh -6%[60.1 µM], Pol eta inh 0%, Pol beta inh -2%, Pol iota inh 11% and FEN1 inh 20%.
For Cc1ccc(N=C2NC(=O)CS2)cc1 the results were POLK inh -11%, Pol eta inh 10%, Pol beta inh -24%, Pol iota inh 7%, WRN helicase inh 1% and FEN1 inh -4%.
`CC1=NN(c2ccc(C)c(C)c2)C(=O)/C1=C/c1ccc2c(c1)n(C)c(=O)n2C` gave POLK inh -24%, Pol eta inh -11%, Pol beta inh 34%, Pol iota inh 1.4µM*, WRN helicase inh -5% and FEN1 inh inconclusive.
Screening Cc1ccccc1N1CC(C(=O)Nc2nnc(SCC(=O)Nc3nccs3)s2)CC1=O (stereo not given) returned POLK inh -26%, Pol eta inh inconclusive, Pol beta inh 50µM*, Pol iota inh inconclusive, WRN helicase inh -29% and FEN1 inh -1%.
Screening O=c1cc2nc(-c3ccccc3F)nc(SCc3ccc(Br)cc3)n2[nH]1 returned POLK inh inconclusive, Pol eta inh inconclusive, Pol beta inh 32µM*, Pol iota inh inconclusive and FEN1 inh 4%.
`O=[N+]([O-])c1ccc(Cl)c(S(=O)(=O)Nc2ccc(-c3ccc(N4CCCC4)nn3)cc2)c1` gave POLK inh -9%, Pol eta inh 45µM*, Pol iota inh inconclusive, WRN helicase inh -6%[11.6 µM] and FEN1 inh -1%.
`CCCCN(C(=O)CN1CC(C)OC(C)C1)c1c(N)n(CC(C)C)c(=O)[nH]c1=O` (stereo not given) gave POLK inh -5%, Pol eta inh -11%, Pol beta inh -1%[57.1 µM], Pol iota inh 11%, WRN helicase inh -4% and FEN1 inh 5%.
Screening Cn1c2ccccc2n2c(=O)cc(-c3ccccc3)c(C#N)c12 returned POLK inh -7%, Pol eta inh -1%, Pol beta inh 45µM*, Pol iota inh 97%, WRN helicase inh inconclusive and FEN1 inh 1%.
For CCCCC[C@H](O)/C=C/C=C\CCCCCCCC(=O)O the results were POLK inh 3%[19.4 µM].
`N#CN=c1snc(-c2ccccc2Cl)n1-c1ccc(F)cc1` gave POLK inh -14%, Pol iota inh 11% and FEN1 inh -11%.
Screening Cc1cccc2nc(CSCc3ccco3)cn12 returned POLK inh -28%, Pol eta inh 20µM*, Pol beta inh 40µM*, Pol iota inh inconclusive, WRN helicase inh -21%[57.1 µM] and FEN1 inh -4%.
For Cc1ccc(NC(=O)CSCC(=O)Nc2ncc3c(n2)CC(c2ccco2)CC3=O)cc1 (stereo not given) the results were POLK inh inconclusive, Pol eta inh inconclusive, Pol beta inh inconclusive, Pol iota inh 28µM*, WRN helicase inh -35% and FEN1 inh -9%.
Screening CCOc1cc(C2Nc3cccc4cccc(c34)N2)ccc1O returned POLK inh -8%, Pol eta inh 79µM*, Pol beta inh 1%, Pol iota inh inconclusive, WRN helicase inh -9% and FEN1 inh inconclusive.
For O=C(NCCc1c[nH]c2ccccc12)c1ccc2nc[nH]c2c1 the results were POLK inh -22%, Pol eta inh 50µM*, Pol iota inh inconclusive, WRN helicase inh -17% and FEN1 inh 5%.
For COc1cc2c(NC3CCN(C)CC3)nc(N3CCCN(C)CC3)nc2cc1OCCCN1CCCC1 the results were POLK inh inconclusive, Pol iota inh inconclusive and FEN1 inh 10µM*.
O=C1CC(c2ccc3c(c2)OCO3)c2cc(O)ccc2O1 (stereo not given) was read as POLK inh 32µM*.
Screening Cc1ccccc1CCNC(=O)c1ccc(Cn2c(=O)c3cccn3c3cccnc32)cc1 returned POLK inh 3%, Pol eta inh 89µM*, Pol beta inh inconclusive, Pol iota inh inconclusive and FEN1 inh 1%.
Screening COc1ccccc1NC(=O)CCc1nnc2ccc(NCc3ccco3)nn12 returned POLK inh -19%, Pol eta inh -16%, Pol beta inh -14%, Pol iota inh inconclusive, WRN helicase inh -2% and FEN1 inh 4%.
CCOc1ccc(NC(=O)CSc2nc(NS(=O)(=O)c3ccc(C)cc3)cc(=O)[nH]2)cc1 was read as POLK inh 40µM*, Pol eta inh -18%, Pol beta inh 3%, Pol iota inh 22µM*, WRN helicase inh 1%[11.6 µM] and FEN1 inh -8%.
